Laboratory results as given in article PMC4081100, “A DNA-binding-site landscape and regulatory network analysis for NAC transcription factors in Arabidopsis thaliana”.

target: T1, GST-ANAC092(1-285) full length (Arabidopsis thaliana, UniProt Q9FKA0 1-285); assay: universal protein binding microarray (PBM); transcription factors of Arabidopsis thaliana; high values mean tight binding; conditions: protein: recombinant; tags: GST; chain copies: 2; dsDNA, one strand shown
T1 sequence: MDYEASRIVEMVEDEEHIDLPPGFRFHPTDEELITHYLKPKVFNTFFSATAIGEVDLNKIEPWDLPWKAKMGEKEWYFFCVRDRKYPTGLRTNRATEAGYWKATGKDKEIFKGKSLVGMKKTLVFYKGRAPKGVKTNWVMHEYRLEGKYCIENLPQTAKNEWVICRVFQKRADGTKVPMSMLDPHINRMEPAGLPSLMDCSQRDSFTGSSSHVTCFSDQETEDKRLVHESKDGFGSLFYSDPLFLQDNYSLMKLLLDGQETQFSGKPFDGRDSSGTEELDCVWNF
Outline: (§1)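 Cells were induced to make GST-tagged NAC-domain, full-length or DNA-binding-domain proteins, and zinc acetate was added for zinc-finger proteins. These proteins were purified on glutathione–Sepharose 4B, quantified by A280 or anti-GST western blot, and applied in duplicate at 200 to 500 nM final to custom all-10-mer Agilent 4 × 180K arrays that primer extension had made double-stranded. Binding is given as the normalised enrichment score (E-score) for scored gapped and ungapped 8-mers.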

Row | Sequence | binding signal [E-score]
1 | ACGTCACT | 0.406
2 | ACGTTACT | 0.439
3 | ATACGAAA | 0.421
4 | CCACGCAA | 0.474
5 | ATACGCAA | 0.487
6 | TAGCGTAA | 0.454
7 | TAACGTGA | 0.419
8 | CACGTAAA | 0.431
9 | ACGCAACA | 0.484
10 | GCGTAATA | 0.324
11 | AAGTTACC | 0.417
12 | GGAAGCAA | 0.405
13 | ACACGATA | 0.417
14 | AACGTGTA | 0.432
15 | CACGGCAA | 0.456
16 | GCGTGTAA | 0.438
17 | ACGGAAGC | 0.298
18 | ACACACGC | 0.423
19 | CGAGGAAA | 0.131
20 | ACGAGAAA | 0.141

Row | Sequence | binding signal [E-score]
21 | ACGTAATC | 0.462
22 | AACGTAAT | 0.357
23 | CACGTTAA | 0.442
24 | GTGACGTA | 0.452
25 | CTTAAGTA | 0.198
26 | AATGCCGT | 0.365
27 | CACGCAAA | 0.486
28 | CTACGTAA | 0.378
29 | GCAAGTAA | 0.415
30 | GAACACGC | 0.427
31 | CTAAGTAA | 0.3
32 | CACGAAAC | 0.452
33 | AACACGCC | 0.431
34 | ATTCCGTG | 0.401
35 | ATACGTAA | 0.45
36 | CACGTAAG | 0.446
37 | TACACGCA | 0.463
38 | TACGTTAA | 0.432
39 | GTACGTTA | 0.426

target: T2, GST-NAP(1-166) (Arabidopsis thaliana, UniProt O49255 1-166); assay: as above; conditions: protein: recombinant; tags: GST; chain copies: 2; dsDNA, one strand shown
T2 sequence: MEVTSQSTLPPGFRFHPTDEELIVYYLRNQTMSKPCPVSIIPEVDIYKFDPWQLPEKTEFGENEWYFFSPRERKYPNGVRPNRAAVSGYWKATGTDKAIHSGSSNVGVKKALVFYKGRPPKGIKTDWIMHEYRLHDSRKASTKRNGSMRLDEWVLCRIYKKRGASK
Outline: as §1

Row | Sequence | binding signal [E-score]
40 | ACGTCACT | 0.354
41 | ACGTTACT | 0.249
42 | ATACGAAA | 0.251
43 | CCACGCAA | 0.305
44 | ATACGCAA | 0.459
45 | TAGCGTAA | 0.221
46 | TAACGTGA | 0.168
47 | CACGTAAA | 0.35
48 | ACGCAACA | 0.399
49 | GCGTAATA | 0.109
50 | AAGTTACC | 0.114
51 | GGAAGCAA | 0.0755
52 | ACACGATA | 0.183
53 | AACGTGTA | 0.125
54 | CACGGCAA | 0.36
55 | GCGTGTAA | 0.155
56 | ACGGAAGC | 0.236
57 | ACACACGC | 0.0855
58 | CGAGGAAA | 0.0581
59 | ACGAGAAA | 0.206

Row | Sequence | binding signal [E-score]
60 | ACGTAATC | 0.443
61 | AACGTAAT | 0.286
62 | CACGTTAA | 0.129
63 | GTGACGTA | 0.417
64 | CTTAAGTA | 0.0567
65 | AATGCCGT | 0.366
66 | CACGCAAA | 0.385
67 | CTACGTAA | 0.312
68 | GCAAGTAA | 0.056
69 | GAACACGC | 0.248
70 | CTAAGTAA | 0.188
71 | CACGAAAC | 0.208
72 | AACACGCC | 0.184
73 | ATTCCGTG | 0.329
74 | ATACGTAA | 0.461
75 | CACGTAAG | 0.419
76 | TACACGCA | 0.375
77 | TACGTTAA | 0.12
78 | GTACGTTA | 0.173

target: T3, GST-NST2(1-184) (Arabidopsis thaliana, UniProt Q9M274 1-184); assay: as above; conditions: protein: recombinant; tags: GST; chain copies: 2; dsDNA, one strand shown
T3 sequence: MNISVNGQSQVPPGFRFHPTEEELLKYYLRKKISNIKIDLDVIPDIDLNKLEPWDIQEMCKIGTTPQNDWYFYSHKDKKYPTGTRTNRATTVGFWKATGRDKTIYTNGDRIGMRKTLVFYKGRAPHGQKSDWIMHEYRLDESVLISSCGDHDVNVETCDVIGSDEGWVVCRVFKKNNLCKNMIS
Outline: as §1

Row | Sequence | binding signal [E-score]
79 | ACGTCACT | 0.234
80 | ACGTTACT | 0.268
81 | ATACGAAA | 0.271
82 | CCACGCAA | 0.348
83 | ATACGCAA | 0.406
84 | TAGCGTAA | 0.412
85 | TAACGTGA | 0.257
86 | CACGTAAA | 0.293
87 | ACGCAACA | 0.4
88 | GCGTAATA | 0.306
89 | AAGTTACC | 0.288
90 | GGAAGCAA | 0.242
91 | ACACGATA | 0.27
92 | AACGTGTA | 0.265
93 | CACGGCAA | 0.256
94 | GCGTGTAA | 0.275
95 | ACGGAAGC | 0.257
96 | ACACACGC | 0.221
97 | CGAGGAAA | 0.0987
98 | ACGAGAAA | 0.188

Row | Sequence | binding signal [E-score]
99 | ACGTAATC | 0.356
100 | AACGTAAT | 0.309
101 | CACGTTAA | 0.301
102 | GTGACGTA | 0.311
103 | CTTAAGTA | 0.207
104 | AATGCCGT | 0.114
105 | CACGCAAA | 0.389
106 | CTACGTAA | 0.0582
107 | GCAAGTAA | 0.223
108 | GAACACGC | 0.205
109 | CTAAGTAA | 0.225
110 | CACGAAAC | 0.224
111 | AACACGCC | 0.144
112 | ATTCCGTG | 0.251
113 | ATACGTAA | 0.331
114 | CACGTAAG | 0.201
115 | TACACGCA | 0.363
116 | TACGTTAA | 0.321
117 | GTACGTTA | 0.316

target: T4, GST-NTL8 NAC domain (Arabidopsis thaliana, UniProt Q9XIN7 14-156); assay: as above; conditions: protein: recombinant; tags: GST; chain copies: 2; dsDNA, one strand shown
T4 sequence: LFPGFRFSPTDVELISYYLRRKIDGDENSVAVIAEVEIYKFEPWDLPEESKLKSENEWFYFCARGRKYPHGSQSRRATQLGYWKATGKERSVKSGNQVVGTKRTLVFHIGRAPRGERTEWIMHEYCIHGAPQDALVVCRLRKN
Outline: as §1

Row | Sequence | binding signal [E-score]
118 | ACGTTACT | 0.233
119 | CCACGCAA | 0.0836
120 | ATACGCAA | 0.172
121 | ACGCAACA | 0.0984
122 | AAGTTACC | 0.376
123 | GGAAGCAA | 0.269
124 | CACGGCAA | 0.0895
125 | CGAGGAAA | 0.442
126 | ACGAGAAA | 0.124
127 | AACGTAAT | 0.114
128 | CTTAAGTA | 0.264
129 | CACGCAAA | 0.0878
130 | CTACGTAA | 0.105
131 | GCAAGTAA | 0.264
132 | CTAAGTAA | 0.216
133 | CACGAAAC | 0.137
134 | CACGTAAG | 0.17

target: T5, GST-SND1(1-203) (Arabidopsis thaliana, UniProt Q9LPI7 1-203); assay: as above; conditions: protein: recombinant; tags: GST; chain copies: 2; dsDNA, one strand shown
T5 sequence: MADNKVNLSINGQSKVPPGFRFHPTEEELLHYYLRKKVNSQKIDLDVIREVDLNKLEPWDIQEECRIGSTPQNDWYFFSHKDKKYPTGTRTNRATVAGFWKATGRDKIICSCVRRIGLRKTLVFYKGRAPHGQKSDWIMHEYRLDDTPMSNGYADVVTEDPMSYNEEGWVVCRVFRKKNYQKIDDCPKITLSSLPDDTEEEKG
Outline: as §1

Row | Sequence | binding signal [E-score]
135 | ACGTCACT | 0.314
136 | ACGTTACT | 0.434
137 | ATACGAAA | 0.239
138 | CCACGCAA | 0.41
139 | ATACGCAA | 0.462
140 | TAGCGTAA | 0.492
141 | TAACGTGA | 0.385
142 | CACGTAAA | 0.289
143 | ACGCAACA | 0.467
144 | GCGTAATA | 0.422
145 | AAGTTACC | 0.37
146 | GGAAGCAA | 0.385
147 | ACACGATA | 0.266
148 | AACGTGTA | 0.295
149 | CACGGCAA | 0.123
150 | GCGTGTAA | 0.347
151 | ACGGAAGC | 0.209
152 | ACACACGC | 0.221
153 | CGAGGAAA | 0.17
154 | ACGAGAAA | 0.151

Row | Sequence | binding signal [E-score]
155 | ACGTAATC | 0.424
156 | AACGTAAT | 0.449
157 | CACGTTAA | 0.377
158 | GTGACGTA | 0.467
159 | CTTAAGTA | 0.267
160 | AATGCCGT | 0.0974
161 | CACGCAAA | 0.426
162 | CTACGTAA | 0.402
163 | GCAAGTAA | 0.352
164 | GAACACGC | 0.158
165 | CTAAGTAA | 0.394
166 | CACGAAAC | 0.177
167 | AACACGCC | 0.144
168 | ATTCCGTG | 0.135
169 | ATACGTAA | 0.393
170 | CACGTAAG | 0.0778
171 | TACACGCA | 0.385
172 | TACGTTAA | 0.462
173 | GTACGTTA | 0.415
